# Compounds without any hit were thinned out: in the full panel of roughly 83,000, 20% have a hit.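 Each cell line was grown in a 96-well plate and treated with one concentration of compound for 48 hours. Values below 10 were considered active.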 Unmarked numbers belong to inactive results. Activity calls are given as the source filed them.
# What was measured:
# Assay in all cases: NCI-60 one-dose screen, 48 h (100 = growth as untreated, 0 = no growth, -100 = all killed)
# Conditions in all cases: 10 µM unless noted
# [1] = tested on: HCT-15 colon
# [2] = tested on: HT29 colon
# [3] = tested on: SNB-75 CNS
# [4] = tested on: SNB-19 CNS
# [5] = tested on: U251 CNS
# [6] = tested on: PC-3 prostate
# [7] = tested on: SK-MEL-5 melanoma
# [8] = tested on: UACC-62 melanoma
# [9] = tested on: LOX IMVI melanoma
# [10] = tested on: SK-MEL-28 melanoma
Compound,growth [1],growth [2],growth [3],growth [4] [%],growth [5],growth [6] [%],growth [7],growth [8],growth [9],growth [10]
Cc1oc(-c2ccc(Cl)cc2)nc1/C=C/C(=O)c1ccccc1,97.5%,107%,93.2%,97.6,97.5%,93.6,99%,87.5%,99.6%,105%
CCCCC(=O)Nc1ncc(Cc2ccc(Cl)cc2)s1,40.3%,28.6%,46.5%,77.2,65.6%,80.9,80.3%,49.6%,64.8%,74.2%
O=C(Cn1c(=O)sc2nc3ccccc3nc21)Nc1ncc(Cc2cccc(Cl)c2Cl)s1,98.7%,107%,74.6%,93.4,94.9%,87.9,99.9%,79.1%,94.6%,120%
COc1cc(CNC(=O)CCCC/C=C/C(C)C)ccc1OCc1nnc(Nc2ccc([N+](=O)[O-])cc2)o1,81.2%,71.7%,48.7%,54,48.6%,37.6,46.3%,39.6%,55.2%,74.3%
CCN1CCN(Cc2cn(CC(=O)Nc3ccc4c(ccn4Cc4ccccc4)c3)nn2)CC1,109%,102%,86.8%,98.4,96.6%,96.4,99.9%,95%,103%,105%
CNC(=O)c1cc(Oc2ccc3nc(NC(C)=O)sc3c2)ccn1,106%,110%,84.4%,106,98.4%,96.3,101%,98.8%,93.2%,105%
CCOC(=O)c1[nH]c(=O)c2c(C)nc(-c3ccccc3)cc2c1O,100%,113%,118%,104,117%,72.1,96.7%,109%,112%,105%
CN(C)Cc1ccc(NC(=O)c2cncc(C#Cc3cnc(N)c4ncccc34)c2)cc1F,-55.7% (active),3.71% (active),123%,87.2,74.8%,75.2,77.3%,94.2%,-65% (active),-48.2% (active)
COC(C(=O)[C@@H](O)[C@@H](C)O)[C@@H]1Cc2cc3cc(O[C@H]4C[C@@H](O[C@H]5C[C@@H](O)[C@H](O)C(C)O5)[C@H](O)C(C)O4)c(C)c(O)c3c(O)c2C(=O)[C@H]1O[C@H]1C[C@@H](O[C@H]2C[C@@H](O[C@H]3C[C@@H](O)[C@H](OC)C(C)O3)[C@@H](O)C(C)O2)[C@H](O)C(C)O1 (some centres undefined),8.46% (active),-13.6% (active),-57% (active),12.4,2.99% (active),11.2,-36.9% (active),-35.4% (active),-8.28% (active),-34.1% (active)
O=S(=O)(NCCNc1cc(-c2c(-c3cccc(O)c3)nc3sccn23)ccn1)c1ccc(C(F)(F)F)cc1,25.2%,32.6%,38.3%,54.8,34.8%,31.4,-2.62% (active),40.1%,37.8%,55.7%
CCN(C(=O)N1CCN(c2cc3c(cc2F)c(=O)c(C(=O)O)cn3C2CC2)CC1)c1nc(-c2ccc(Cl)cc2)cs1,10.2%,5.63% (active),28.9%,15.6,15.1%,10.1,-28.2% (active),-26.7% (active),5.32% (active),40%
N#Cc1c(-c2ccc(Cl)cc2)nc(NN=Cc2cccc(O)c2)nc1N1CCOCC1,44.7%,69.8%,46.1%,86.9,61.6%,63.8,76.5%,94.1%,61.7%,77.1%
CC1(C)c2[nH]c3ccccc3c2C[C@]2(C)[C@H]3CC=C4[C@@H]5C[C@@](C)(C(N)=O)CC[C@]5(C)CC[C@@]4(C)[C@]3(C)CC[C@@H]12,50.9%,62.7%,101%,62.2,69.2%,50.6,19.8%,59.2%,,77.4%

# Source: PubChem BioAssay (NCI)
